CYP2C9 inhib: blocks human cytochrome P450 2C9; P11712; CYP2C9 Supersomes, luciferin-H conversion, luminescence; inhibition, % at 5 µM; hit rate 20% among 96,000; AID 777;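 active = blocking of liver enzyme CYP2C9 beyond about 50% at 5 µM, limit read from the data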
Target sequence (P11712 whole entry, looked up): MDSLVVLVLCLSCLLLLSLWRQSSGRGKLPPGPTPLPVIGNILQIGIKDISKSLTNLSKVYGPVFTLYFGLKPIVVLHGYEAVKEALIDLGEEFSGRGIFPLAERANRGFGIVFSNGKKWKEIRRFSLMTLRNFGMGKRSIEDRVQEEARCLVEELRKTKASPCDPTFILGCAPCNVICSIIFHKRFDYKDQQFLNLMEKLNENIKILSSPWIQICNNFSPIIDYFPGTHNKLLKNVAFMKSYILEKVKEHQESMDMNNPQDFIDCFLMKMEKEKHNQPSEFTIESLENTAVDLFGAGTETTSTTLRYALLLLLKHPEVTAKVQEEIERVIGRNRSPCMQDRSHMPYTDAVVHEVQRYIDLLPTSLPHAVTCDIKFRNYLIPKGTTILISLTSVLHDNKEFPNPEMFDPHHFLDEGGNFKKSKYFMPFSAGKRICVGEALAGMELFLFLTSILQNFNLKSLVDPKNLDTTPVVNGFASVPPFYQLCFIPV
CYP2C19 inhib: blocks human cytochrome P450 2C19 | P33261 | inhibition, % at 5 µM | hit rate 21% among 96,000 | CYP2C19 Supersomes, luciferin-H EGE luminescence, 30 min;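 active = CYP2C19 inhibition above a set limit at 5 µM in the primary screen, cut at about 50% in these data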;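 also: plate controls were negative control wells for no effect and 2.5 mM tranylcypromine positive control for full effect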
CYP2C19 act: cytochrome P450 2C19 (human) activation. 96,000 tested, under 10 active. recombinant CYP2C19, luciferin-H EGE luminescence; active compounds read high; 0 = fully inhibited enzyme, 1 = untreated enzyme. activation factor at 5 µM;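 active = activation factor of at least 2 at 5 µM in the primary screen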;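 also: 0 = wells with 2.5 mM tranylcypromine and 1 = vehicle-only wells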
CYP2C9 activ: activators of human CYP2C9; P11712; activation factor at 5 µM; recombinant CYP2C9, luciferin-H conversion, luminescence; active compounds read high; factor 1 = untreated enzyme, 0 = blocked; hit rate 1.4% among 96,000;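 active = activation factor of 2 or more for CYP2C9 at a 5 µM dose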;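 also: 0 = sulfaphenazole-blocked wells and 1 = vehicle-only wells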
D1 mod: allosterically modulates the human D1 dopamine receptor | P21728 | hit rate 5.9% among 58,000 | B-score at 10 µM | HEK293 D1, CRE-luciferase, dopamine EC30 potentiation; actives deviate in either direction;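 active = luminescence count or its row- and column-corrected plate score outside the 99.7% band of the plate's sample wells, on either side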
DAT uptake mod: modulates human dopamine transporter uptake under cocaine | Q01959 | LLC-PK1 hDAT cells, [14C]-dopamine uptake with cocaine IC80; actives deviate in either direction | B-score at 10 µM | hit rate 1.3% among 110,000;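 active = Z score or B-score, a plate-position-corrected score, falls beyond the plate's 99.7% confidence bounds, in either direction; inactive = both scores lie inside the 99.7% bounds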;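 also: scored against the spread of the other compound wells on the same plate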
* hit, by the source's call; / = no result given. Hits are enriched below; roughly 28% of the tested compounds scored in any of these assays.

SMILES	CYP2C9 inhib	CYP2C19 inhib	CYP2C19 act	CYP2C9 activ	D1 mod	DAT uptake mod
Cc1ccc(C(=O)N2CCN3C(=O)c4ccccc4C23c2ccc(Cl)cc2)cc1 (stereo not given)	38	86*	0.1	0.6	/	-0.18
COc1ccccc1N=C(C)C1=C(O)CSC1=O	38	64*	0.4	0.6	0.036	-0.78
O=C(NC1CCCCC1)N1CCN(C(c2ccccc2)c2ccccc2)CC1	47	0	1	0.5	/	-0.021
CCN(CC)CCN1C(=O)C(=O)/C(=C(/O)c2ccncc2)C1c1ccccc1 (stereo not given)	5	0	1	1	-0.025	-0.29
CC(=O)C(Sc1nc(N2CCOCC2)nc(N2CCOCC2)n1)C(=O)Nc1ccccc1 (stereo not given)	55*	21	0.8	0.4	0.57	-0.58
COC(=O)[C@@H](NC(=O)O[C@H]1C(=O)c2ccc(OC)cc2O[C@@H]1c1ccc2c(c1)OCO2)C(C)C	/	/	/	/	/	-0.1
O=C(Nc1ccc2nc(-c3ccccc3)[nH]c2c1)c1cccs1	40	20	0.8	0.6	/	-1
Cc1[nH]nc2c1/C(=N\O)CC(C)(C)C2	26	51*	0.5	0.7	-0.016	-0.27
CCOC(=O)N1CCN(C(=O)c2ccc3c(=O)n4c(nc3c2)CCCCC4)CC1	8	19	0.8	0.9	-0.024	1.4
N#CC1=C(N)NC(SCC(=O)Nc2ccc(Br)cc2)=C(C#N)C12CCCCC2	96*	100*	0	0	/	-1.8
Cc1ccccc1C(=O)NCCSc1ccccc1	-10	38	0.6	1.1	/	0.17
O=C(CN1CCCCCC1)Nc1ccc(F)c(F)c1	/	/	/	/	/	0.59
COc1ccc(NC(=O)N2CCN(c3cccc(C(F)(F)F)c3)CC2)cc1OC	-37	-4	1	1.4	/	0.74
C=CCn1c(SCC(=O)NCc2ccco2)nnc1-c1ccc2ccccc2n1	59*	28	0.7	0.4	-0.21	/
Clc1ncn(C23CC4CC(CC(C4)C2)C3)n1	1	14	0.9	1	/	-0.88
CN(C)S(=O)(=O)c1cccc(C(=O)NCc2ccco2)c1	-1	5	0.9	1	0.79	-0.16
C=CCn1c2ccccc2c2nnc(SCCCn3c(=O)[nH]c4ccccc43)nc21	76*	75*	0.3	0.2	2.3	3.7*
O=C(CN(C(=O)c1ccc2c(c1)OCCO2)c1ccccc1)NCC1CCCO1 (stereo not given)	66*	42	0.6	0.3	-0.12	-1.4
O=C(Cc1ccccc1)N/N=C/c1ccccc1Cl	23	57*	0.4	0.8	/	-1.4
Cc1nn(-c2ccccc2)c2c1C(c1ccccc1)C(C#N)=C(N)O2 (stereo not given)	87*	90*	0.1	0.1	0.0026	-0.98
O=C(c1ccc(COc2ccc(Cl)cc2)o1)N1CCN(Cc2ccc3c(c2)OCO3)CC1	62*	16	0.8	0.4	-1.1	0.31
COc1ccc(Cn2c(CCC(=O)O)nc3cccnc32)cc1	7	-13	1.1	0.9	-0.67	0.044
Cc1c(CNC(=O)c2nn3c(c2Cl)NC(c2ccccc2)CC3C(F)(F)F)cnn1C (stereo not given)	44	33	0.7	0.6	-0.12	1.5
CS(=O)(=O)N(CC(=O)O)c1cccc(Cl)c1	-4	0	1	1	-0.43	1.3
O=C(NCC1OCCc2ccccc21)c1ccco1 (stereo not given)	3	16	0.8	1	0.26	0.49
SMILES	CYP2C9 inhib	CYP2C19 inhib	CYP2C19 act	CYP2C9 activ	D1 mod	DAT uptake mod
CCOc1ccc2nc(Nc3nc4c(c(=O)[nH]3)CCC4)nc(C)c2c1	/	/	/	/	0.061	/
C#Cc1ccc([C@@H]2C=C(C(=O)OCC=C)O[C@H](OCc3ccc(CO)cc3)C2)cc1	/	/	/	/	/	0.6
Cc1c(-n2cc(C(=O)c3cc(Br)ccc3O)cc(C#N)c2=O)c(=O)n(-c2ccccc2)n1C	64*	36	0.6	0.4	/	-0.04
Cc1ccccc1-n1c(SCC(N)=O)nc2sc(-c3ccccc3)cc2c1=O	84*	63*	0.4	0.2	/	3*
Cc1ccccc1NC1=C(Cl)C(=O)OC1NC(=O)c1ccccc1 (stereo not given)	72*	61*	0.4	0.3	/	-0.89
C[N+]1=C2CCCCCN2C(O)(c2ccccc2)C1 (stereo not given)	-8	-16	1.2	1.1	-0.2	0.19
CCOC(=O)c1ccc(NC(=O)CSc2nnc(CNc3ccc(C)cc3)n2C)cc1	/	/	/	/	/	-0.83
COc1ccc(-c2csc(N(CCc3ccccc3)C(=O)COc3ccccc3)n2)cc1	92*	20	0.8	0.1	/	/
COC(=O)CCC(=O)NNC(=O)c1ccc(Cl)cc1Cl	17	13	0.9	0.8	/	-4.7*
CC(C)n1c(CNC(=O)c2ccccc2)nc2ccccc21	2	86*	0.1	1	0.0025	0.19
Cc1ccc(C)c(OCc2nnc(N)s2)c1	-25	30	0.7	1.2	/	0.91
CC1(OC(=O)c2cccs2)C(=O)C=C2C=C3CCCN3C=C2C1=O (stereo not given)	/	/	/	/	/	-0.74
O=C(NC1CCCCCC1)c1c(O)c2ccccc2[nH]c1=O	31	27	0.7	0.7	-0.64	0.99
Cc1ccc(C(=O)NNC(=S)NC(=O)c2ccc(Cl)cc2)cc1	87*	0	1	0.1	/	-1.7
CCOC(=O)CSc1nnc(-c2ccc(OC)cc2OC)o1	-34	-12	1.1	1.3	-0.79	-1.2
Cc1ccc(-c2nc(N/N=C/c3cccnc3)c3ccccc3n2)cc1	82*	96*	0	0.2	/	1.3
COc1ccc(C2CC(c3ccccc3)Nc3nc(NC(=O)c4cccs4)nn32)cc1 (stereo not given)	25	-4	1	0.8	0.76	1.6
CCOC(=O)COc1ccc(S(=O)(=O)NCCC2=CCCCC2)cc1	9	25	0.8	0.9	0.24	-0.17
O=C1c2ccccc2S(=O)(=O)c2cc(C(=O)N3CCC(N4CCCC4)CC3)ccc21	/	/	/	/	/	-0.19
COc1ccc(S(=O)(=O)Nc2ccc3c(c2)COC3=O)cc1OC	39	84*	0.2	0.6	0.62	-0.39
CCOc1ccc2nc(SCC(=O)Nc3cc4c(cc3C(C)=O)OCO4)[nH]c2c1	72*	61*	0.4	0.3	/	-0.24
FC(F)(F)c1cc(-c2ccco2)nc(-n2nnc3ccccc32)n1	8	-12	1.1	0.9	3.5	0.52
CN(C)c1ccc(N=c2sc3ccccc3n2C)cc1	77*	98*	0	0.2	/	-0.033
COc1cccc(-n2ccnc2SCC(=O)NCc2ccccc2)c1	34	96*	0	0.7	1.5	0.3
O=C1CC2CS(=O)(=O)CC2N1C1CCCCC1 (stereo not given)	-10	-12	1.1	1.1	-0.15	-1.1
Cc1noc(C)c1COC(=O)c1cc2c3ccccc3n(C)c2s1	81*	57*	0.4	0.2	0.53	0.87
O=C(NC(=S)Nc1cc(C(F)(F)F)ccc1Cl)c1ccccc1	-56	39	0.6	1.6	/	-0.15
CCNc1ccc2c(Cl)cc(=O)oc2c1	0	-5	1	1	0.59	/
